HTT ATP protect: protects HTT-Q103 PC12 cells, measured by ATP; PC12 HTT-Q103 induced, cytoprotection, ATP luminescence, 40 h; Potency, µM (doses to about 56.4 µM), for the others: cytoprotection (ATP increase), actives largely listed as activators; hit rate 0.14% among 230,000; also: % of control where 0% means no effect; nearly all actives have a fitted effect of over 45% in size
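Rat PC12, Q103 Htt exon1-GFP fusion, ecdysone promoter; tebufenozide inducer 100 nM final; compound titration; qHTS, 1500 cells/well; ATPlite luminescent read.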
LMNA splice mod: modulators of lamin A splicing; hit rate 0.01% among 200,000; Potency, µM (titrated, usually from 46.1 µM), without a hit: at the highest dose ratio change, negative = inhibition, actives largely listed as inhibitors; AID 1487; HeLa LMNA splicing GFP/RFP minigene ratio, 48 h; active = well fitted inhibition curve with a large enough effect in the signal ratio, with a control signal flat, not every such curve was filed as active; inconclusive = small, poorly fitted or top-dose-only effect, or effect the other way, or a change in a side signal; the % refers to the signal ratio; also: % is scaled to controls: 0 for no effect and ±100 for the full control effect
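Read-out is the ratio of GFP to DsRed2 object intensity, acquired by 488 nm laser-scanning cytometry on HeLa lamin A-EGFP minigene reporter cells. Compound incubation 48 hrs at 37 °C in Opti-MEM with 2% FBS; DMSO 0.5% final.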
HPGD block: blocks human HPGD enzyme activity; P15428; purified HPGD, NADH fluorescence kinetic, PGE2 substrate; Potency, µM, for the others: top-dose activity change, negative = inhibition, usual class: inhibitors; hit rate 4.3% among 150,000; active = well fitted inhibition curve with a large enough effect, not every such curve was filed as active; inconclusive = small, poorly fitted or top-dose-only effect, or another doubt; inactive = no such curve, though single readings can be large or run the other way; also: % is scaled to controls: 0 for no effect and ±100 for the full control effect
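20 nM HPGD preincubated 15 min at room temperature with compound in 50 mM Tris-HCl pH 8, 0.01% Tween 20. Started with 1 mM NAD+ and 30 uM prostaglandin E2; NADH fluorescence (360/450 nm) read 5 times over 30-s intervals, last minus first.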
ALDH1A1 inh: blocks purified human ALDH1A1 activity | P00352 | Purified ALDH1A1, NADH fluorescence, propionaldehyde substrate | Potency, µM (doses to about 75.3 µM), without a hit: at the highest dose activity, negative = inhibition, most hits filed as inhibitors | hit rate 7.3% among 220,000 | AID 1030; active = well fitted inhibition curve with a large enough effect, not every such curve was filed as active; inconclusive = small, poorly fitted or top-dose-only effect, or another doubt; inactive = no such curve, though single readings can be large or run the other way;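 also: plate controls were no enzyme wells and a reference inhibitor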
Target sequence (P00352 whole entry, looked up): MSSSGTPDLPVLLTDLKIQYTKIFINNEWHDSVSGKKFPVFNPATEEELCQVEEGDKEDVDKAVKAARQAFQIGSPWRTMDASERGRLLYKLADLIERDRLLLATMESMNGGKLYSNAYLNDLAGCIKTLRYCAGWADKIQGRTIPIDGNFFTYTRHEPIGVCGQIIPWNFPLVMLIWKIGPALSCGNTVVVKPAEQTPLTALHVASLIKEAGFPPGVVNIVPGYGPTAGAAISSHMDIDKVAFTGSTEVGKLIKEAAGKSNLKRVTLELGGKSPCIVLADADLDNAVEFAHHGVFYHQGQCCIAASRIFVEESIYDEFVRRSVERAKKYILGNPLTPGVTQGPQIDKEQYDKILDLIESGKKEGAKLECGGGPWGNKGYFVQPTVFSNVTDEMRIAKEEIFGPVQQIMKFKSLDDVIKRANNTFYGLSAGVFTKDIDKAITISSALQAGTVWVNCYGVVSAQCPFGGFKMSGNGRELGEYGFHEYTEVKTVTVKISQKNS
HttQ103 aggreg: mutant huntingtin aggregation inhibition; PC12 HttQ103-GFP aggregates, Acumen cytometry, 40 h; Potency, µM (titrated, usually from 46.1 µM), for the others: at the top dose activity change, negative = inhibition, hits mostly inhibitors; hit rate 1.1% among 220,000; AID 1688; also: % is scaled to controls: 0 for no effect and ±100 for the full control effect; nearly all actives have a fitted effect of over 60% in size
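PC12/HTTQ103-GFP, ecdysone-inducible; teb 100 nM; cpd qHTS titration; GFP aggregates read on laser cytometer, Ex 488/Em 500-530 nm.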
KinaseGlo FLuc: blocks Kinase-Glo luciferase, a counter-screen artifact | Kinase-Glo luciferase, ATP luminescence, 8 min | AID 1379 | Q27757 | Potency, µM (titrated, usually from 38.3 µM), for inactives: at the highest dose activity change, negative = inhibition, hits mostly inhibitors | hit rate 0.28% among 200,000; also: % is scaled to controls: 0 for no effect and ±100 for the full control effect; nearly all actives have a fitted effect of over 60% in size
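Light output from Kinase-Glo luciferase with luciferin and 10 uM ATP in 50 mM imidazole pH 7.2, KCl, MgCl2, Tween 20, BSA; compound pin-delivered, 8-min ambient incubation, then luminescence read.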
* hit, by the source's call; ? = inconclusive; / = not tested or not shown; ! = not active in a repeat; [ ] = dose if it differs, or a comment. In the library only some 9% were active in any assay of this set; here they are far more common. Unless noted, calls follow the shape of the dose curve; as a rule, active = well fitted curve in the direction sought with a large enough effect; inconclusive = small, poorly fitted or top-dose-only effect, or another doubt; inactive = no such curve, though single readings can be large; an effect the other way counts as inactive or inconclusive. Potency is read from the fitted curve at half-maximal effect.

SMILES	HTT ATP protect	LMNA splice mod	HPGD block	ALDH1A1 inh	HttQ103 aggreg	KinaseGlo FLuc
CC(C)(C)c1ccccc1O	-4%	/	-6%	32µM*	/	/
Cc1ccc2c(c1Cl)NC(C(=O)O)C1CC(Sc3ccccc3[N+](=O)[O-])C(Cl)C21 (stereo not drawn)	2%[10 µM]	/	/	/	-34%[9.22 µM]	/
Cc1cc(C=C2C(=O)N(C)C(=S)N(C)C2=O)c(C)n1C1CCCC1	-12%	0%	-13%	22µM*	-15%	-4%
CCN1CCN(S(=O)(=O)c2ccc(Cl)nc2)CC1	-8%	4%	-2%	25µM*	10%	-2%
C/C(=C/C=C/[C@@H](C)C(=O)O)[C@H]1CN[C@H](C(=O)O)[C@H]1CC(=O)O	/	5%	-1%	1%	5%	0%
CCOc1ccc(Cl)cc1CNCCc1ccccc1F	-3%[10 µM]	/	/	/	4%[9.22 µM]	/
CCCCC/C=C\C/C=C\C/C=C\C/C=C\CCCC(=O)OC(CO)CO	-35%	/	28µM*!	22µM*!	/	-1%[39.9 µM]
Cc1ccc([N+](=O)[O-])cc1C	-27%	/	-8%	?	/	/
COc1ccc(OC)c(N2C(=O)NC(=O)/C(=C\c3ccc([N+](=O)[O-])s3)C2=O)c1	-9%	-54%[46 µM]	/	25µM*	?	-7%
O=C(Cl)OCc1ccccc1	-1%	/	-7%	?	/	/
C=CCn1c(O)c(/C(C)=N/NC(=S)Nc2ccccc2)c(=O)[nH]c1=O	17%[10 µM]	/	/	/	-17%[9.22 µM]	/
COCCCNC(=O)c1c(NC(=O)c2ccccc2Cl)n(Cc2ccccc2)c2nc3ccccc3nc12	5%[10 µM]	-8%	-26%	?	-21%	-1%
CCCCCOc1ccc(C)cc1CN(CCCl)CCCl	10%[10 µM]	/	/	20µM*	2%[9.22 µM]	/
CCN(CC)CCCN=Cc1c(O)n(-c2cccc(C)c2C)c(=O)[nH]c1=O	-1%	2%	-2%	4%	5%	-3%
C[C@H]1C[C@@H](C)C(=O)[C@@H]([C@H](O)CC2CC(=O)NC(=O)C2)C1	-48%[10 µM]	?	-9%	-10%	0.35µM*	-1%[17.1 µM]
Cn1c(=O)c2[nH]cnc2n(C)c1=O.[CH2-][C@H](Cc1cccc2cc(C(=O)O)c(=O)oc12)OC.[Hg].[OH-]	3%[10 µM]	/	4µM*	3.2µM*	/	-1%[7.66 µM]
O=C(CN1C(=O)CN=C(c2ccccc2Cl)c2cc(Cl)ccc21)NCc1ccco1	-2%	12%	4%	7%	16%	-3%
Oc1ccc(CCNCc2cc3c(cc2Br)OCO3)cc1	-26%[10 µM]	/	-23%	-1%[13.5 µM]	/	-1%[7.66 µM]
CCCCC/C=C\C/C=C\C/C=C\C/C=C\CCCC(=O)N[C@H](C)CO	?	/	-1%	7.1µM*!	/	-1%[39.9 µM]
ClCCCl	-2%	/	-1%	?	/	/
CSc1nc2ccccc2n1C(=O)Oc1ccccc1	-6%[0.074 µM]	6%	-13%	?	4%	-2%
CC1=CCCC2C1(C)CCC(C)C2(C)CC/C(C)=C/C[n+]1cn(C)c2c(N)ncnc21 (stereo not drawn)	1%	/	-7%	18µM*	/	-5%
c1cc(N2CCCC3(CCNCC3)C2)ccn1	?	/	-6%	?	/	-1%
C=CCC1C(=O)NC(=S)NC1=O	-30%	/	/	?	-16%	0%
COc1cc2c(cc1OC)-c1c(OC)c(OC)c(OC)c3ccnc(c13)C2=O	/	?	?	3%	11µM*	0%
SMILES	HTT ATP protect	LMNA splice mod	HPGD block	ALDH1A1 inh	HttQ103 aggreg	KinaseGlo FLuc
COC[C@H]1OC(=O)c2coc3c2[C@@]1(C)C1=C(C3=O)C2CCC(=O)[C@@]2(C)C[C@H]1OC(C)=O (stereo partly drawn)	-150%	?	35µM*!	28µM*!	/	-13%
CCN1C(=O)NC(=O)/C(=C\c2ccc(N3CCOCC3)cc2OC)C1=O	-4%	11%	?	?	-8%	-13%
CCOc1ccc(N2C(=O)NC(=O)/C(=C\c3ccccc3[N+](=O)[O-])C2=O)cc1	9%[10 µM]	/	/	/	-9%[9.22 µM]	/
c1ccc(-c2cc(-c3ccccc3)[n+](-c3ccccc3)c(-c3ccccc3)c2)cc1	-75%[10 µM]	/	/	/	4µM*	/
O=C(Nc1ccc(Cl)cc1)Nc1ccc(Cl)c(Cl)c1	-83%	?	/	/	11µM*	/
Cc1cc(S(=O)(=O)NCc2ccccc2)ccc1OCC(=O)N1CCN(C)CC1	5%	15%	-17%	4%	-9%	2%
CCN(CCNc1ccc([N+](=O)[O-])c2cccnc12)S(=O)(=O)c1ccc(Cl)cc1	-10%	6%	-11%	2.8µM*	0%	-1%
Cc1ccc(N2C(=O)NC(=O)/C(=C\c3cccn3C(C)(C)C)C2=O)cc1	-19%	11%[46 µM]	/	0.56µM*	26%	-1%
Cn1c(=O)c2c(nc(N/N=C/c3c(O)n(-c4ccccc4)c(=S)[nH]c3=O)n2C)n(C)c1=O	-15%[10 µM]	-10%	-22%	8.9µM*	-2%	-2%
FC(F)(F)c1ccccc1CN1CCN(Cc2ccccc2)CC1	-15%	10%	-13%	20µM*	-2%	-1%
O=C(c1ccc2c(c1)OCO2)N1CCC2(CC1)OCCO2	-7%	4%	25µM*	5%	-8%	4%
Cc1ccccc1CN1CCN(C(=O)Cc2ccccc2)CC1	/	5%[46 µM]	/	-8%	/	1%
COc1ccc(C2C(C(=O)N3CCC4(CC3)OCCO4)c3cc(OC)c(OC)cc3C(=O)N2C)cc1 (stereo not drawn)	4%[10 µM]	-6%	-16%	14µM*	-17%	0%
O=C(Nc1cccc(Cl)c1)OC1CN2CCC1CC2 (stereo not drawn)	16%[10 µM]	/	/	12%	11%[9.22 µM]	/

High-throughput results deposited in PubChem BioAssay by National Center for Advancing Translational Sciences (NCATS).
